SKN-1 inh – inhibitors of C. elegans SKN-1; C. elegans VP596 Pgst-4::GFP/RFP ratio, acrylamide-induced, 24 h; inhibition, % at 21.8 µM; hit rate 0.49% among 360,000;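 active = interference check ratio from 0.5 to 1.5 plus GFP to RFP signal ratio inhibition reaching or exceeding a fixed threshold, cut at about 30% in these data, passing the limit was not always enough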
SMARCA2 activ – SMARCA2 function activation, primary screen | MG213 cells, MMTV-luciferase reporter, dexamethasone, overnight | activation, % at 9.1 µM | hit rate 1% among 370,000 | AID 652017; in the data active = activation above about 7.8%
esBAF inh – inhibitors of esBAF chromatin remodeling in mouse ES cells; Bmi1-luciferase knock-in reporter, 24 h; 100% = twice the neutral-well signal; reporter increase, % at 12.5 µM; hit rate 2% among 350,000; AID 602393; in the data active = activation above about 40%;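 note: a rise in the Bmi1 reporter signal indicates esBAF inhibition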
NadD block – NadD (S. aureus) enzyme inhibition; inhibition, % at 20 µM; purified NadD enzyme, colorimetric absorbance read-out; hit rate 0.78% among 360,000; in the data active = inhibition above about 26%
Vif imaging – blocks HIV Vif function; HEK293T cells, Vif self-association by quenched fluorescence, imaging, 24 h; inhibition, % at 7.49 µM; hit rate 0.35% among 340,000; AID 602346; in the data active = inhibition above about 50%, passing the limit was not always enough
NR3A LBD binder – NR3A (human) ligand-binding domain modulation | hit rate 2.5% among 340,000 | Tm shift relative to glycine control, % at 25 µM | AID 1259313 | NR3A LBD differential scanning fluorimetry, Tm shift; 0% = protein alone, 100% = glycine-bound protein;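 active = melting temperature shift of at least 10% of the positive control shift, at one fixed dose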
Numbers stand for hits; - = inactive; ? = inconclusive; . = no result given. Rows were chosen to be rich in hits. Some 5.2% of all compounds tested hit in one or more screens of this group.

SMILES	SKN-1 inh	SMARCA2 activ	esBAF inh	NadD block	Vif imaging	NR3A LBD binder
Cc1cccc(N=C/C(C(=O)C(F)(F)F)=C(\O)c2ccco2)c1	-	-	?	-	-	-
Cc1nn(C(=O)CCC(=O)NCc2cccc(F)c2)c2ccccc12	34.5	-	-	-	-	-
Cc1cc(C)c(C)c(OCC(=O)O/N=C(\N)c2ccncc2)c1	-	-	-	-	-	-
Cc1ccc(S(=O)(=O)N(C)C)cc1NC(=S)NC12CC3CC(CC(C3)C1)C2	-	-	-	-	-	-
Cc1cc(C)cc(NC(=O)C2CCCN2/C=C/C(=O)C(F)(F)F)c1 (stereo not given)	-	-	.	-	-	13
Cc1ccc(C)c(N=Nc2nc3ccccc3n2C)c1	-	-	41.4	-	-	-
CC(C)NC(=O)N(C)C[C@H]1Oc2ccc(NC(=O)Cn3cnnn3)cc2C(=O)N([C@@H](C)CO)C[C@H]1C	.	.	-	.	.	.
CC(=O)Nc1ccc(NC(=O)Nc2cc(C)cc(C)c2)cc1	-	-	.	-	-	29.2
O=C(Nc1ccccc1)C1=C[C@H](C2CCCCC2)C[C@H](OCCCCO)O1	-	-	?	-	-	-
C[C@H]1CCCCO[C@@H](CN(C)C(=O)Nc2ccccc2)[C@@H](C)CN([C@@H](C)CO)C(=O)c2cc(NC(=O)Nc3ccc4c(c3)OCO4)ccc2O1	.	.	44	.	.	.
Cc1ccc(-c2cc(C(F)F)n3ncc(C(=O)N4CCN(c5cccc(C)c5C)CC4)c3n2)cc1	38.6	-	-	-	-	-
COc1ccc(-c2cn(CC[C@H]3CC[C@H](N)[C@@H](CO)O3)nn2)cc1	.	.	-	.	.	.
C[C@H](CO)N1C[C@H](C)[C@H](CN(C)C)Oc2ccc(NC(=O)Nc3ccc4c(c3)OCO4)cc2CC1=O	.	.	-	.	.	.
COc1ccccc1C(=O)n1nc(C)cc1C	-	-	-	-	-	-
Cc1cc(C(=O)c2ccc(Cl)cc2)c(NC(=O)CCl)s1	-	-	.	-	-	11.6
CN1CCN(C(=O)C[C@H]2C[C@@H]3c4cc(NC(=O)c5ccc6c(c5)OCO6)ccc4O[C@@H]3[C@H](CO)O2)CC1	.	.	-	.	.	.
COCCN1CCN(C(=O)c2ccc3nc(Cc4ccc(OC)c(OC)c4)oc3c2)CC1	-	-	.	-	-	-
C=CCNC(=O)c1ccc2nc(Cc3ccc(OC)cc3)oc2c1	-	-	89	-	-	-
CCNC(=O)[C@@H]1[C@@H](CO)[C@@H]2Cn3c(ccc(-c4ccccc4)c3=O)[C@@H]2N1CC	.	.	-	.	.	.
CCOc1ccccc1Oc1cn[nH]c1-c1ccc(O)cc1O	-	-	-	-	-	-
COc1ccc(C(=O)CSc2nnc(-c3cc(C)on3)o2)cc1	-	-	-	-	-	-
N=c1oc2ccccc2cc1C(=O)Nc1ccccc1	-	-	-	-	-	-
CN1CCN(C(=O)[C@H]2[C@H](CO)[C@H]3Cn4c(ccc(C5=CCCCC5)c4=O)[C@@H]2N3S(C)(=O)=O)CC1	.	.	-	.	.	.
O=C(Nc1ccccc1)N1CCCN(c2nccc(C(F)(F)F)n2)CC1	-	7.8	-	-	-	-
C[C@@H]1CN([C@@H](C)CO)C(=O)c2cccc(NS(=O)(=O)c3cccs3)c2O[C@@H]1CN(C)Cc1ccccc1	.	.	-	.	.	.
SMILES	SKN-1 inh	SMARCA2 activ	esBAF inh	NadD block	Vif imaging	NR3A LBD binder
O=C(NNC(=O)c1ccncc1)Nc1ccc(Br)cc1	-	-	.	-	-	14
C[C@@H]1CN([C@@H](C)CO)C(=O)c2cc(NS(=O)(=O)c3ccc(Cl)cc3)ccc2O[C@@H](C)CCCCO[C@@H]1CN(C)Cc1ccccc1	.	.	-	.	.	.
O=C(Nc1ccc2c(c1)CCC2)c1ccc(Br)o1	-	-	47	-	.	-
Cc1cc(NC2CCCCC2)nc(N2CCOCC2)n1	-	-	-	-	-	-
Cc1cccc(NC(=O)Oc2ccc(Cl)c3cccnc23)c1	-	-	51	-	-	.
O=C(Nc1ccc(F)c(Cl)c1)c1ccccc1	-	-	70	-	-	-
Cc1cc(C)c(C)c(N=Nc2nc3ccccc3n2C)c1C	-	-	.	-	-	19.0
CCOc1cc(/C=C2/C(=O)ON=C2C)cc(Br)c1O	-	-	-	-	.	21
COc1ccc(C(=O)NC(=S)N2CC(C)OC(C)C2)cc1OC (stereo not given)	-	-	.	-	-	12
CO[C@@H]1CN(C)C(=O)c2ccc(NS(=O)(=O)c3ccccc3C)cc2OC[C@@H](C)N(S(=O)(=O)c2ccccc2)C[C@H]1C	.	.	-	.	.	.
CC(=O)Nc1cc2c(cc1[N+](=O)[O-])-c1ccc(F)cc1C2	-	-	52	-	-	-
COCC(=O)Nc1ccc2c(c1)C(=O)N(C)C[C@H](OC)[C@@H](C)CN(Cc1ccccn1)[C@@H](C)CO2	.	.	-	.	.	.

Screens deposited in PubChem by several laboratories.
